About 83,000 compounds went through this panel and 20% of them were active in at least one assay; those are over-represented in the sample as a whole.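 Growth was measured after 48 h exposure to one concentration of compound in 96-well plates. Values under 10 count as active.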 Values without a mark were called inactive. Active and inactive are the calls of the source.

We go through 28 compounds from PubChem BioAssay (NCI).

Test in all cases: NCI-60 one-dose screen, 48 h (100 = growth as untreated, 0 = no growth, -100 = all killed)
Common to all, as to details: 10 µM unless noted

Assay [1] relates to HCT-15 colon.
For assay [2], the system named is HT29 colon.
Assay [3] concerns SNB-75 CNS.
The subject of assay [4] is SNB-19 CNS.
Assay [5] concerns U251 CNS.
For assay [6], the system named is SK-MEL-5 melanoma.
The subject of assay [7] is UACC-62 melanoma.
Assay [8] deals with LOX IMVI melanoma.
The subject of assay [9] is SK-MEL-28 melanoma.

As to `CN(CCCCCl)P(=O)(OCc1ccc([N+](=O)[O-])o1)C(F)(F)c1ccc(CC(=O)NC[C@@H](O)/C=C\[C@@H](O)[C@H](CO)Cc2ccccc2)cc1` (some centres not stated), the growth was 96.2% in [1]; 77% in assay [2]; 95.4% in [3]; 102% in assay [4]; 93.7% in [5]; 97.1% in assay [6]. Also, the values for the growth in assay [7], in assay [8] and in assay [9] were 74.4%, 60.4% and 97.8%, respectively.
For the compound `Cc1ccc2c(C(C[N+](=O)[O-])c3ccco3)c(-c3ccccc3)[nH]c2c1` (configuration not stated), the growth in assay [1] is 19.5%; in assay [2] it was 5.24% (active); in [3], -5.04% (active); in assay [4], 38.5%; in assay [5] it was 25.8%; in assay [6], 35.6%. Besides, the growth in assay [7] was 35.1%; in [8], 23.5%; in assay [9], 60.3%.
For `O=C1c2cccc3cccc(c23)C(=O)N1CCCCCN1CCN(CCCCCOc2ccc(-c3nc4ccc(N5CCOCC5)cc4[nH]3)cc2)CC1`, the growth is 80.4% in assay [1]; 44.3% in assay [2]; 112% in assay [3]; 129% in assay [4]; 99.6% in assay [5]; 96.7% in assay [6]. The figures for the growth in [7], in [8] and in [9] were 75%, 56.4% and 95.7%, respectively.
Regarding `CC(=O)Nc1ccc(-n2c(O)c(/C=N/NC(=O)Cc3ccccc3Nc3c(Cl)cccc3Cl)sc2=S)cc1`, the growth in assay [1] is 103%; in assay [2] it was 104%; in assay [3], 89.6%; in assay [4], 96.4%; in assay [5] it was 90.4%; in assay [6] it was 96.2%. Moreover, the values for the growth in assay [7], in assay [8] and in assay [9] were 95.4%, 84.2% and 111%, respectively.
On to `CN1CCN(c2ccc3nc(-c4ccc(OCCCCN5CCN(CCCCN6C(=O)c7cccc8cccc(c78)C6=O)CC5)cc4)[nH]c3c2)CC1`, for which the growth in [1] is 76.2%; in assay [2], 60.3%; in [3] it was 36.4%; in [4], 84.2%; in [5], 64.8%; in assay [6], 69.1%. The values for the growth in assay [7], in assay [8] and in assay [9] were 95.4%, 47.1% and 24.6%, respectively.
With `Cn1cc(C(=O)c2nc(-c3c[nH]c4ccc(F)cc34)no2)c2cc(F)ccc21`, the growth is 68.6% in assay [1]; 101% in assay [2]; 79.8% in assay [3]; 101% in assay [4]; 100% in assay [5]; 92.8% in assay [6]. Moreover, the growth in assay [7] is 81.7%; in assay [8] it was 95.2%; in assay [9], 103%.
As for `CCNc1ncnc2c1cnn2C1CCCO1` (configuration not stated), the growth in [1] was 106%; in [2] it was 119%; in assay [3], 89.4%; in assay [4], 105%; in [5], 107%; in assay [6], 105%. Besides, the growth in [7] was 107%; in assay [8], 111%; in assay [9], 107%.
Take `Cn1ncc2c(=O)nc3c(-c4ccccc4)n[nH]n3c21`: the growth is 104% in [1]; 103% in assay [2]; 96.3% in assay [3]; 99.1% in assay [4]; 110% in assay [5]; 110% in assay [6]. Besides, the growth in assay [7] was 96.7%; in assay [8], 115%; in assay [9], 138%.
As to `COc1ccc(S(=O)(=O)N2CCCCCC2)cc1NC(=O)c1[nH]c(C)c2c1CCCCC2=O`, the growth in assay [1] was 12.8%; in assay [2], 16.8%; in assay [3] it was 4.93% (active); in assay [4] it was 38.2%; in assay [5] it was 29.9%; in [6], -43.8% (active). Moreover, the growth in assay [7] is 15.8%; in [8] it was -33.6% (active); in assay [9] it was 49.8%.
As for `O=C(CCN1C(=O)/C(=C/c2ccc(Cl)cc2)SC1=S)NCCCN1CCOCC1`, the growth in assay [1] was 98%; in assay [2] it was 105%; in [3], 92.4%; in assay [4], 101%; in assay [5], 102%; in assay [6], 97.5%. The values for the growth in [7], in assay [8] and in [9] were 92.4%, 99.7% and 100%, respectively.
Regarding `COc1cc(/C=C/C(=O)c2cccnc2Nc2ccc(F)cc2)cc(OC)c1OC`, the growth is 22.2% in assay [1]; 12.5% in assay [2]; 22.4% in assay [3]; 61.6% in assay [4]; 24.1% in assay [5]; 53.7% in assay [6]. Further, the figures for the growth in assay [7], in assay [8] and in assay [9] were 49.9%, 8.97% (active) and 72.1%, respectively.
In the case of `C#CCOc1ccc2ncnc(N3CCC(NC(=O)CCl)CC3)c2c1`, the growth in [1] was 67.7% [8.25 µM]; in assay [2], 64.9% [8.25 µM]; in assay [3], 24.2% [8.25 µM]; in [4], 77.9% [8.25 µM]; in [5] it was 66.1% [8.25 µM]; in assay [6] it was 75% [8.25 µM]. Further, the growth in assay [7] is 72.7% [8.25 µM]; in [8], 78.1% [8.25 µM]; in assay [9], 77.5% [8.25 µM].
For the compound `COc1ccc(-n2nc(C)c3c(Oc4ccc(NC(=O)Nc5c(Cl)cccc5Cl)cc4)ncnc32)cc1`, the growth in assay [1] is 105%; in assay [2], 107%; in [3] it was 93.6%; in [4], 98.5%; in assay [5] it was 96.9%; in assay [6], 99.9%. The growth in assay [7] is 98.4%; in assay [8], 100%; in assay [9], 106%.
On to `COc1ccc2c(c1)c(-c1nonc1-c1cn(C)c3ccccc13)cn2C`, for which the growth in assay [1] was 25.7%; in assay [2], 8.38% (active); in assay [3] it was -6.82% (active); in assay [4], 34.9%; in [5] it was 32.8%; in [6], 13.3%. Also, the growth in [7] was 38%; in assay [8] it was 47.2%; in [9] it was 63.1%.
As to `O=C(COc1cccc(/C=C2\COc3ccccc3C2=O)c1)Nc1nccs1`, the growth is -17.9% (active) in assay [1]; -28.7% (active) in assay [2]; 77.3% in assay [3]; 73.5% in assay [4]; 22.6% in [5]; 52.3% in assay [6]. The growth was 78.2% in [7], -96.8% (active) in assay [8] and -68.3% (active) in assay [9].
As for `C=C1c2nc3ccccc3n2C=C(c2ccc(Cl)cc2)N1Cc1ccc(OC)cc1`, the growth in assay [1] is 67.3%; in [2], 88.8%; in assay [3] it was 103%; in [4], 79.1%; in [5] it was 92.8%; in [6], 72.3%. Also, the growth in assay [7] was 68%; in assay [8] it was 87.5%; in assay [9], 88.9%.
On to `Cc1cc(C)nc(SC2=C(Nc3cccc(Cl)c3)C(=O)N(Cc3ccccc3)C2=O)n1`, for which the growth in assay [1] is 59.9% [30 µM]; in [2] it was 53.6% [30 µM]; in assay [3], 58.5% [30 µM]; in [4], 94.4% [30 µM]; in [5], 78.5% [30 µM]; in assay [6] it was 50.1% [30 µM]. Further, the growth in assay [7] was 61.4% [30 µM]; in assay [8], 67.6% [30 µM]; in assay [9], 93.2% [30 µM].
As to `CC1=CC(C)(C)Nc2ccc(Cc3ccc4c(c3)C(C)=CC(C)(C)N4)cc21`, the growth was 101% in assay [1]; 103% in [2]; 86.3% in assay [3]; 93.4% in [4]; 93.5% in assay [5]; 92.8% in [6]. The growth in assay [7] is 84.1%; in assay [8], 88.7%; in assay [9], 104%.
As to `CCOC(=O)c1sc2nc(-c3cccc(OC)c3)nc(N3CCOCC3)c2c1C`, the growth was 96.4% in assay [1]; 89.9% in assay [2]; 95.3% in assay [3]; 89.1% in [4]; 86.9% in assay [5]; 85.5% in assay [6]. The values for the growth in [7], in assay [8] and in [9] were 75.6%, 94% and 101%, respectively.
As for `CCc1c(Nc2ccccc2C)nc(N)[nH]c1=O`, the growth in [1] was 98.4%; in assay [2], 110%; in assay [3], 92.9%; in assay [4], 110%; in assay [5], 120%; in assay [6] it was 107%. Besides, the growth was 110% in [7], 107% in [8] and 112% in assay [9].
Consider `O=C1/C(=C/N2N=C(c3ccc4ccccc4c3)CC2c2ccccc2O)SC(=S)N1c1cccnc1` (configuration not stated), for which the growth in [1] is 12.4%; in assay [2], 10.7%; in assay [3], -4.45% (active); in assay [4], 40.1%; in [5] it was 16.1%; in assay [6], 64%. Also, the figures for the growth in [7], in assay [8] and in assay [9] were 66.2%, 27.5% and 78.6%, respectively.
For the compound `Cc1ccc(NC(=O)/C=C/c2ccccc2)c(C(N)=O)c1`, the growth in assay [1] was 33.6%; in assay [2], 14.1%; in [3], 11.3%; in [4], 40.5%; in assay [5], 28.8%; in [6], 6.05% (active). For the same compound, the results for the growth in assay [7], in assay [8] and in assay [9] were 44.2%, 51.2% and 33.1%, respectively.
Consider `NC(N)=N/N=C(/c1ccccc1)c1ccc(F)cc1`, for which the growth in [1] is 10.3%; in [2] it was -1.2% (active); in assay [3], 18%; in [4] it was 26.8%; in assay [5], 4.79% (active); in assay [6] it was -18.7% (active). Moreover, the growth in assay [7] was 4.05% (active); in [8], 18.6%; in assay [9] it was 35.1%.
For the compound `Cc1cc(C)c2nc3nc(C)cc(C)c3c(N)c2c1`, the growth in [1] is 16.4%; in assay [2], 18%; in [3], 52.7%; in assay [4] it was 35.3%; in assay [5] it was 15.3%; in assay [6] it was 26.8%. Also, the figures for the growth in assay [7], in assay [8] and in assay [9] were 41.8%, 7.77% (active) and 38.7%, respectively.
Regarding `O=C1/C(=C/c2ccc(Cl)cc2)SC(=S)N1CCc1ccc(O)cc1`, the growth is 99.7% in assay [1]; 117% in [2]; 71.4% in assay [3]; 98.9% in assay [4]; 101% in assay [5]; 97.1% in assay [6]. Further, the growth in [7] is 78.5%; in [8], 65.1%; in [9], 101%.
For `COc1ccc2[nH]cc(-c3noc(C(=O)c4cn(C)c5ccc(F)cc45)n3)c2c1`, the growth in assay [1] is 94.4%; in assay [2], 109%; in assay [3], 74.6%; in [4], 96%; in assay [5], 101%; in assay [6], 92.5%. Besides, the figures for the growth in [7], in assay [8] and in [9] were 88.2%, 93.2% and 105%, respectively.
As for `O=C(COc1cccc(/C=C2\COc3ccc(Cl)cc3C2=O)c1)c1ccc(Cl)cc1`, the growth in [1] is 82%; in [2] it was 97.7%; in assay [3], 67.8%; in assay [4], 90.5%; in assay [5] it was 87.5%; in assay [6] it was 94.3%. In addition, the values for the growth in assay [7], in assay [8] and in assay [9] were 80.9%, 76.1% and 119%, respectively.
Regarding `COc1ccc(S(=O)(=O)N2CCN(C)CC2)cc1NC(=O)c1[nH]c(C)c2c1CCCCC2=O`, the growth in assay [1] is 62.4%; in [2], 28.9%; in assay [3], 17.4%; in assay [4] it was 66.5%; in assay [5], 68%; in [6] it was 43.7%. For the same compound, the growth was 25.6% in assay [7], 29.6% in assay [8] and 72% in assay [9].
